Assay results taken from PubChem BioAssay (NCATS).
Results filed as inconclusive are left out. Entries that show only a call come without a potency. The source made the active and inactive calls. Calls follow the shape of the dose curve; as a rule, active = well fitted cell-killing curve with a large enough effect; inconclusive = small, poorly fitted or top-dose-only effect, or effect the other way; inactive = no such curve, though single readings can be large or run the other way.

How the values were obtained:
[1] = Quantitative High-Throughput drug screen in 47 multiple myeloma cell lines against the NCATS MIPE library collection: XG1_PLB cell viability assay (AID 1919866); conditions: CellTiter-Glo ATP, 48 h; series mostly up to 45.8 µM; also: nearly all actives have a fitted effect of over 35% in size
Summary of the method: (§1)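 Readout: median RLU from CellTiter-Glo after 5 min at room temperature. Preceding step was 48 h drug treatment of 500 cells/well at 37 °C, 5% CO2, with DMSO-only and media-only control wells.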

[2] = Quantitative High-Throughput drug screen in 47 multiple myeloma cell lines against the NCATS MIPE library collection: PCM6_Riken cell viability assay (AID 1919870); conditions: CellTiter-Glo ATP, 48 h; series mostly up to 45.8 µM; also: nearly all actives have a fitted effect of over 30% in size
Summary of the method: as §1

[3] = Quantitative High-Throughput drug screen in 47 multiple myeloma cell lines against the NCATS MIPE library collection: KMS11_JCRBsus cell viability assay (AID 1919873); conditions: KMS11 myeloma viability, CellTiter-Glo ATP luminescence, 48 h; series mostly up to 45.8 µM; also: nearly all actives have a fitted effect of over 50% in size
Summary of the method: as §1

[4] = Quantitative High-Throughput drug screen in 47 multiple myeloma cell lines against the NCATS MIPE library collection: OPM2_DSMZ cell viability assay (AID 1919872); conditions: OPM2 myeloma viability, CellTiter-Glo ATP luminescence, 48 h; series mostly up to 45.8 µM; also: nearly all actives have a fitted effect of over 30% in size
Summary of the method: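 Steps: seed 500 cells per well; pin-transfer MIPE 4.0 library; incubate 48 h at 37C, 5% CO2, humidified; add CellTiter-Glo, 5 min room temperature; read luminescence.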

[5] = Quantitative High-Throughput drug screen in 47 multiple myeloma cell lines against the NCATS MIPE library collection: VP6_DJ cell viability assay (AID 1919867); conditions: ATP luminescence, 48 h; series mostly up to 45.8 µM; also: nearly all actives have a fitted effect of over 40% in size
Summary of the method: as §1

[6] = Quantitative High-Throughput drug screen in 47 multiple myeloma cell lines against the NCATS MIPE library collection: UTMC2_PLB cell viability assay (AID 1919868); conditions: CellTiter-Glo ATP luminescence, 48 h; series mostly up to 45.8 µM; also: nearly all actives have a fitted effect of over 55% in size
Summary of the method: as §1

[7] = Quantitative High-Throughput drug screen in 47 multiple myeloma cell lines against the NCATS MIPE library collection: PE2_PLB cell viability assay (AID 1919869); conditions: PE2_PLB myeloma cells viability, ATP luminescence, 48 h; series mostly up to 45.8 µM; also: nearly all actives have a fitted effect of over 35% in size
Summary of the method: as §1

[8] = Quantitative High-Throughput drug screen in 47 multiple myeloma cell lines against the NCATS MIPE library collection: RPMI8226_ATCC cell viability assay (AID 1919871); conditions: RPMI8226 myeloma viability, CellTiter-Glo ATP luminescence, 48 h; series mostly up to 45.8 µM; also: nearly all actives have a fitted effect of over 30% in size
Summary of the method: as §1

[9] = Quantitative High-Throughput drug screen in 47 multiple myeloma cell lines against the NCATS MIPE library collection: KMS28BM_JCRB cell viability assay (AID 1919874); conditions: CellTiter-Glo ATP, 48 h; series mostly up to 45.8 µM; also: nearly all actives have a fitted effect of over 35% in size
Summary of the method: as §1
Potency is read from the fitted curve at half-maximal effect.

Clc1ccc(C(Cn2ccnc2)OCc2ccsc2Cl)c(Cl)c1 (configuration not stated)
Potency [1]: 23.5 µM (active)
Potency [2]: 16.6 µM (active)
Potency [3]: 13.2 µM (active)

CCCS(=O)c1ccc2nc(NC(=O)OC)[nH]c2c1 (configuration not stated)
Potency [4]: 23.5 µM (active)
Potency [3]: 18.7 µM (active)

CN(C)CCCC1(c2ccc(F)cc2)OCc2cc(C#N)ccc21 (configuration not stated)
Potency [5]: inactive
Potency [6]: inactive
Potency [7]: inactive
Potency [2]: inactive
Potency [8]: 18.7 µM (active)
Potency [4]: inactive

COCCCN1CCC(NC(=O)c2cc(Cl)c(N)c3c2OCC3)CC1
Potency [5]: 18.7 µM (active)
Potency [8]: 18.7 µM (active)
Potency [4]: inactive
Potency [3]: 23.5 µM (active)

Cc1nc(-c2ccc(OCC(C)C)c(C#N)c2)sc1C(=O)O
Potency [6]: inactive
Potency [7]: inactive
Potency [2]: inactive
Potency [8]: inactive
Potency [4]: inactive
Potency [9]: inactive

CN(C)c1ccc(O)c2c1C[C@H]1C[C@H]3[C@H](N(C)C)C(=O)C(C(N)=O)=C(O)[C@@]3(O)C(=O)C1=C2O
Potency [7]: 20.9 µM (active)
Potency [2]: 18.7 µM (active)
Potency [4]: 20.9 µM (active)

O=C(CS(=O)Cc1ccco1)NCC=CCOc1cc(CN2CCCCC2)ccn1 (configuration not stated)
Potency [5]: 16.6 µM (active)
Potency [7]: inactive
Potency [4]: inactive
Potency [9]: inactive

CC(C)c1ccc2c(c1)c(SC(C)(C)C)c(CC(C)(C)C(=O)O)n2Cc1ccc(Cl)cc1
Potency [1]: 23.5 µM (active)
Potency [4]: inactive

COc1ccc2cc([C@H](C)C(=O)O)ccc2c1
Potency [6]: 23.5 µM (active)
Potency [7]: inactive
Potency [8]: inactive
Potency [4]: inactive
Potency [9]: inactive

Cc1ccc(C(=O)c2cc(O)c(O)c([N+](=O)[O-])c2)cc1
Potency [6]: 26.4 µM (active)
Potency [7]: 23.5 µM (active)
Potency [4]: inactive
Potency [9]: inactive

COc1c(O)cc2c(c1O)[C@@H]1O[C@H](CO)[C@@H](O)[C@H](O)[C@H]1OC2=O
Potency [5]: inactive
Potency [7]: inactive
Potency [2]: inactive
Potency [8]: inactive
Potency [9]: inactive

C[C@@H](c1ncncc1F)[C@](O)(Cn1cncn1)c1ccc(F)cc1F
Potency [7]: inactive
Potency [2]: 1.66 µM (active)
Potency [4]: inactive
Potency [3]: inactive

OC(CN1CCN(c2cccc(Cl)c2)CC1)C(c1ccccc1)c1ccccc1 (configuration not stated)
Potency [7]: inactive

O=C1c2ccccc2-c2n[nH]c3cccc1c23
Potency [4]: inactive

Cc1cccc(CN2CCN(C(c3ccccc3)c3ccc(Cl)cc3)CC2)c1 (configuration not stated)
Potency [6]: 20.9 µM (active)
Potency [2]: 16.6 µM (active)

CN(C)C(=O)[C@H](O)[C@H](Cc1ccccc1)NC(=O)c1cc2cc(Cl)ccc2[nH]1
Potency [5]: 7.43 µM (active)
Potency [6]: 3.32 µM (active)
Potency [7]: 2.64 µM (active)
Potency [2]: 8.33 µM (active)
Potency [4]: 14.8 µM (active)

COc1ccc(C2(C#N)CCC(C(=O)O)CC2)cc1OC1CCCC1 (configuration not stated)
Potency [5]: 16.6 µM (active)
Potency [7]: inactive
Potency [2]: 16.6 µM (active)
Potency [8]: inactive
Potency [4]: inactive
Potency [3]: inactive
Potency [9]: inactive

CC(C)c1nc(CN(C)C(=O)N[C@H](C(=O)N[C@@H](Cc2ccccc2)C[C@H](O)[C@H](Cc2ccccc2)NC(=O)OCc2cncs2)C(C)C)cs1
Potency [1]: inactive
Potency [2]: inactive
Potency [4]: 20.9 µM (active)

Nc1nc(Cl)nc2c1ncn2[C@H]1C[C@H](O)[C@@H](CO)O1
Potency [5]: 3.72 µM (active)
Potency [6]: 2.35 µM (active)
Potency [7]: 14.8 µM (active)
Potency [8]: inactive
Potency [4]: inactive
Potency [9]: 4.18 µM (active)

Oc1ccc(-c2nc(-c3ccc(F)cc3)c(-c3ccncc3)[nH]2)cc1
Potency [5]: 16.6 µM (active)
Potency [7]: 26.4 µM (active)
Potency [2]: 20.9 µM (active)
Potency [8]: inactive

CC(C)[C@H](N)C(=O)OCCOCn1cnc2c(=O)[nH]c(N)nc21
Potency [7]: inactive
Potency [2]: inactive
Potency [8]: inactive
Potency [4]: inactive

CC(C)Oc1ccc2c(=O)c(-c3ccccc3)coc2c1
Potency [7]: inactive
Potency [2]: inactive
Potency [4]: inactive
Potency [3]: inactive
Potency [9]: inactive

CN(C)C(=O)COC(=O)Cc1ccc(OC(=O)c2ccc(N=C(N)N)cc2)cc1
Potency [5]: inactive
Potency [7]: 5.26 µM (active)
Potency [8]: inactive
Potency [4]: inactive
Potency [3]: inactive

O=P(O)(O)C(O)(Cn1ccnc1)P(=O)(O)O
Potency [5]: 6.45 µM (active)
Potency [7]: inactive
Potency [2]: inactive
Potency [8]: inactive
Potency [4]: inactive
Potency [3]: inactive
Potency [9]: inactive

CCCCc1ccc2nc(NC(=O)OC)[nH]c2c1
Potency [5]: 0.0047 µM (active)
Potency [7]: 0.0418 µM (active)
Potency [2]: 0.0935 µM (active)
Potency [8]: 0.418 µM (active)
Potency [4]: 0.0166 µM (active)
Potency [3]: 0.0033 µM (active)

CC[C@]1(O)C[C@H]2CN(CCc3c([nH]c4ccccc34)[C@@](C(=O)OC)(c3cc4c(cc3OC)N(C=O)[C@H]3[C@@](O)(C(=O)OC)[C@H](OC(C)=O)[C@]5(CC)C=CCN6CC[C@]43[C@@H]65)C2)C1
Potency [6]: 0.0093 µM (active)
Potency [8]: 0.0093 µM (active)
Potency [4]: 0.003 µM (active)

COc1cc(C(C)=O)ccc1OCCCN1CCC(c2noc3cc(F)ccc23)CC1
Potency [5]: 16.6 µM (active)
Potency [2]: 18.7 µM (active)
Potency [8]: 13.2 µM (active)
Potency [4]: inactive
Potency [9]: 5.9 µM (active)

Cc1nccn1CC1CCc2c(c3ccccc3n2C)C1=O (configuration not stated)
Potency [5]: inactive
Potency [7]: inactive
Potency [2]: inactive
Potency [8]: inactive
Potency [4]: inactive
Potency [9]: 2.64 µM (active)

C=C(c1ccc(C(=O)O)cc1)c1cc2c(cc1C)C(C)(C)CCC2(C)C
Potency [2]: inactive
Potency [8]: inactive
Potency [4]: inactive
Potency [9]: inactive

Cc1c(OCC(F)(F)F)ccnc1CS(=O)c1nc2ccccc2[nH]1 (configuration not stated)
Potency [8]: inactive
Potency [4]: inactive
Potency [9]: inactive

Cc1ccc(NC(=O)c2ccc(CN3CCN(C)CC3)cc2)cc1Nc1nccc(-c2cccnc2)n1
Potency [5]: 23.5 µM (active)
Potency [2]: 18.7 µM (active)
Potency [8]: inactive
Potency [4]: inactive
Potency [9]: inactive

COc1cc2nc(N3CCN(C(=O)C4CCCO4)CC3)nc(N)c2cc1OC (configuration not stated)
Potency [7]: inactive
Potency [8]: inactive
Potency [4]: inactive

Nc1cc(C(Cl)=C(Cl)Cl)c(S(N)(=O)=O)cc1S(N)(=O)=O
Potency [7]: inactive
Potency [2]: inactive
Potency [8]: inactive
Potency [4]: inactive

N=C(N=C(N)N)N1CCOCC1
Potency [5]: inactive
Potency [6]: inactive
Potency [7]: inactive
Potency [4]: inactive
Potency [9]: inactive
